Inhibition data for 32 molecules are collected here from ChEMBL document CHEMBL3433997, “St. Jude Leishmania screening dataset” (2016).

Holding throughout (type): functional
For experiment [1], the target named is Solute carrier family 2, facilitated glucose transporter member 1 (Homo sapiens) (UniProt P11166). The experiment can be described thus: ST_JUDE_LEISH: Cytotoxicity at 2uM final concentration against transgenic Leishmania Mexicana promastigotes LmGLUT1 that are glucose transport deficient and complemented with the human glucose transporter GLUT1. Activity is measured by DNA content using SYBR green in vitro.

Experiment [2] addresses Hexose transporter 1 (Plasmodium falciparum) (UniProt O97467). The experiment can be described thus: ST_JUDE_LEISH: Cytotoxicity at 2uM final concentration against transgenic Leishmania Mexicana promastigotes LmPfHT that are glucose transport deficient and complemented with the Plasmodium falciparum hexose transporter. Activity is measured by DNA content using SYBR green in vitro.

For experiment [3], the target named is Glucose transporter (Leishmania mexicana) (UniProt O61059). The experiment can be described thus: ST_JUDE_LEISH: Cytotoxicity at 2uM final concentration against transgenic Leishmania Mexicana promastigotes LmGT2 that are glucose transport deficient and complemented with the L. Mexicana glucose transporter 2. Activity is measured by DNA content using SYBR green in vitro.

As a reminder, the inhibition is the relative decrease from the control value, in per cent.

Chain of Solute carrier family 2, facilitated glucose transporter member 1 (Homo sapiens) (P11166 whole entry): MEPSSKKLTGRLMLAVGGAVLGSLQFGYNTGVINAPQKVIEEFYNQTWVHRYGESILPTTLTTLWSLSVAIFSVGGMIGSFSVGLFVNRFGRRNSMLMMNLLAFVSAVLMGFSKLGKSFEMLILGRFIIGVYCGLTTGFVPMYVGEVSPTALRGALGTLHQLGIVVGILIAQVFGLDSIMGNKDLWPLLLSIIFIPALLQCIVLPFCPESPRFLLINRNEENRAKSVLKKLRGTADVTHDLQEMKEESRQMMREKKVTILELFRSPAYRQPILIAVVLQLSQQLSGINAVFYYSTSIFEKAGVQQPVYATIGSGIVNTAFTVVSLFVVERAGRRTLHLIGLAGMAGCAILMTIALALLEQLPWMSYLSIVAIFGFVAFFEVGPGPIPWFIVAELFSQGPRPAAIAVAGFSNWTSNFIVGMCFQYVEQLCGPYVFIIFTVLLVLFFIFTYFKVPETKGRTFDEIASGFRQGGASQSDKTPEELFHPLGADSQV

For `COc1ccc2ncc(F)c([C@@H](O)CN3CCC(NCc4cc5c(cn4)OCCO5)CC3)c2c1`, the values for the inhibition in experiment [1], in experiment [2] and in experiment [3] were 2.51%, 2.79% and 3.93%, respectively.
For `COC(=O)c1ccc2nc(-c3cc(-c4cccc(-c5ccccc5)c4)cnc3N)[nH]c2c1` the same measures were 5.22%, 5.28% and 4.17%.
For `CC[C@H](C)CNC(=O)c1cccc(-c2ccc(CN3CCC(N4CCCC4)CC3)cc2)n1` the same measures were 2.3%, 0.54% and 1.28%.
The corresponding values for `COc1ccc(CN2CCC(NCc3ccc(C(F)(F)F)cc3)CC2)cc1` are 19.2%, 14.1% and 14%.
In the case of `CCc1cccc2c(C#N)cn(CC(=O)Nc3ccc(OC)cc3)c12`, the inhibition in experiment [1] is 0.84%; in experiment [2] it was 3.26%; in experiment [3], 1.27%.
The corresponding values for `CC[C@H](N/C(=N\c1ccc(-c2ccccc2)cc1)Nc1ccc(C#N)cc1O)c1ccccc1` are 4.55%, 3.4% and 2.55%.
For `N#Cc1ccc2[nH]cc(-c3cn4cc(SC5CCCC5)ccc4n3)c2c1` the same measures were 0.43%, 1.11% and 1.09%.
Regarding `CC(Cc1ccc(OCCN2CCN(c3ccccc3)CC2)cc1)NCC(O)c1cccc(Cl)c1F` (stereo unspecified), the figures for the inhibition in experiment [1], in experiment [2] and in experiment [3] were 2.22%, 0.09% and 1.85%, respectively.
The corresponding values for `CCn1ccc2c(N3CCCC3=O)cc(C(=O)N[C@@H](Cc3ccccc3)[C@H](O)CNC3CCCCC3)cc21` are 4.2%, 7.08% and 0.18%.
For `CCc1nc(N)nc(N)c1-c1ccc(F)cc1` the same measures were 6.27%, 4.73% and 5.14%.
For `CCCCC(CCCC)CN1C(=O)C(c2ccccc2)(c2ccccc2)N=C1N` the same measures were 1.9%, 1.66% and 0.77%.
Regarding `O=C(NC1CCN(Cc2ccccc2)CC1)c1ccc(-c2nc3cc(Cl)c(F)cc3[nH]2)s1`, the inhibition was 3.32% in experiment [1], 3.3% in experiment [2] and 4.27% in experiment [3].
For `O=C(NC(NC(=S)Nc1ccc([N+](=O)[O-])cc1)C(Cl)(Cl)Cl)c1cccc(Cl)c1` (stereo unspecified) the same measures were -0.29%, -1.54% and -0.06%.
The corresponding values for `Cc1ccc2[nH]c(C)cc(=NN=Cc3ccc(Cl)cc3)c2c1` are -0.11%, 0.61% and -1.26%.
The corresponding values for `CCn1cc2c3c(cc(C(=O)N[C@@H](Cc4ccccc4)[C@H](O)CNC4CCOCC4)cc31)N(C)S(=O)(=O)CC2` are 0.41%, 0.29% and 4.85%.
For the molecule `Cc1ccc(Oc2ncccc2C(=O)Nc2cccc3cccnc23)c(C)c1`, the inhibition in experiment [1] was -2.47%; in experiment [2], -0.84%; in experiment [3], -1.45%.
Take `N#Cc1ccc(-c2nc(CO)c(C(=O)NCCCCN3CCC(c4ccc5c(c4OCC(N)=O)CCCC5)CC3)s2)cc1`: the inhibition is 1.02% in experiment [1], -1.06% in experiment [2] and 1.74% in experiment [3].
As to `Cc1cc(C2CCN(CCCCNC(=O)c3ccc(NC(=O)c4ccc(Cl)cc4)cc3)CC2)c(C)cc1OCc1nccn1C`, the figures for the inhibition in experiment [1], in experiment [2] and in experiment [3] were 0.5%, 0.08% and 0.69%, respectively.
The corresponding values for `COc1ccc2nccc([C@@H](O)CN3CCC(NCCOc4ccc(F)cc4Cl)CC3)c2c1` are 9.75%, 11.6% and 4.96%.
The corresponding values for `CC1(C)NC(N)=NC(=N)N1OCCNCc1ccc(Cl)cc1` are 4.58%, 4.01% and 3.92%.
For the molecule `Cc1cc(OCCCN2CCCC2)ccc1NC(=O)COc1ccc(Cl)cc1C(=O)c1cc(C#N)cc(C(F)(F)F)c1`, the inhibition in experiment [1] was found to be 73%; in experiment [2] it was 11.6%; in experiment [3], 10.3%.
The corresponding values for `FC(F)(F)c1cccc2c(NN=Cc3ccccc3)ccnc12` are 2.7%, 2.21% and 1.42%.
As to `CCN1CCN(c2cc(C)c3cc(NC(=O)c4cncc(Br)c4)ccc3n2)CC1`, the results for the inhibition in experiment [1], in experiment [2] and in experiment [3] were -0.07%, -1.3% and -2.43%, respectively.
With `O=C(Nc1ccc2c(c1)OCO2)NC1CCN(c2ccnc(NCc3ccc(F)cc3)n2)CC1`, the figures for the inhibition in experiment [1], in experiment [2] and in experiment [3] were 2.05%, 2.3% and 0.61%, respectively.
Consider `O=C(CNC1CCCCC1)Nc1cccc(C(=O)Nc2cccc(C(F)(F)F)c2)c1`, for which the inhibition in experiment [1] was -1.07%; in experiment [2], -0.66%; in experiment [3] it was -1.14%.
Regarding `COc1ccc2[nH]cc(C3CCN(CCC4CCN(C(=O)/C=C/c5ccc(Cl)c(Cl)c5)CC4)CC3)c2c1`, the results for the inhibition in experiment [1], in experiment [2] and in experiment [3] were 2.88%, 1.24% and 1.93%, respectively.
For `CO/C(=C\C=C\c1cc2cc(Cl)ccc2[nH]1)C(=O)NCCCN1CCN(c2cc(Cl)ccc2OC)CC1` the same measures were 1.52%, 1.33% and -1.6%.
For `Cc1cccc2nc(-c3cccc(-c4cccc(NC(=O)Nc5ccc(Cl)cc5)c4)c3)[nH]c12` the same measures were -3.06%, -0.68% and -1.91%.
In the case of `CCOC(=O)c1ccc(Nc2cc(Nc3ccc(C(=O)OCC)cc3)nc(C)n2)cc1`, the inhibition in experiment [1] came to 7.7%; in experiment [2], 35.2%; in experiment [3], 3.24%.
The corresponding values for `COc1ccc(NC(=O)[C@H](CC(C)C)Nc2cc(C)nc(NCCc3cccs3)n2)cc1` are -2.08%, 1.29% and -1.58%.
The corresponding values for `CN1CCN(S(=O)(=O)c2cccc(Nc3nccc(N(C)c4ccc5c(c4)nc(NC(=O)c4cccs4)n5C)n3)c2)CC1` are -0.55%, 0.27% and 1.49%.
The corresponding values for `COc1ccc2[nH]ccc(=NN=Cc3ccccc3Cl)c2c1` are 7.36%, 12.6% and 2.03%.
